# Reference: PubChem BioAssay (NCATS)
# Results filed as inconclusive are left out. Calls of active or inactive are those of the source. Calls follow the shape of the dose curve; as a rule, active = well fitted curve in the direction sought with a large enough effect; inconclusive = small, poorly fitted or top-dose-only effect, or another doubt; inactive = no such curve, though single readings can be large; an effect the other way counts as inactive or inconclusive.
# What was measured:
# [1] = target: N-terminal Xaa-Pro-Lys N-methyltransferase 1 (Homo sapiens) (UniProt Q9BV86); experiment: qHTS Assay for Inhibitors of N-terminal methyltransferase 1 (NTMT1): LOPAC validation of the NTMT1 SAHH-coupled ThioGlo3 Assay (AID 1347143); also: nearly all actives have a fitted effect of over 70% in size; also: potency is read from the fitted curve at half-maximal effect
# In short: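 Fluorescence read-out (excitation 340nm, emission 450nm) of SAH-derived thiol, measured via SAHH coupling and ThioGlo3, taken immediately and after a 30 min room-temperature reaction, then normalized to the background read. Enzyme: NTMT1 at 125nM; cofactor SAM 100uM in the added reagent.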
# [2] = qHTS of pediatric cancer cell lines to identify multiple opportunities for drug repurposing: Confirmatory screen for BT-37 cells (AID 1347117); settings: BT-37 pediatric cancer cells, viability;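 also: potency is read from the fitted curve at half-maximal effect; viability measured after 48 h of compound exposure; nearly all actives have a fitted effect of over 55% in size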
# In short: (§1)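 Cells (500-1,000/well) in growth media were settled 5 h at 37 degrees C, then given compounds for 48 h. Viability was read as CellTiter-Glo luminescence. Primary runs used MIPE at 11 points (0.78 nM-46 µM) and NPC at 8 points (0.59 nM-46 µM); follow-ups used 11 points.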
# [3] = qHTS of pediatric cancer cell lines to identify multiple opportunities for drug repurposing: Confirmatory screen for TC32 cells (AID 1347118); settings: TC32 Ewing sarcoma cells viability qHTS;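 also: potency is read from the fitted curve at half-maximal effect; cells exposed to compound for 48 h before the read; nearly all actives have a fitted effect of over 65% in size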
# In short: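 qHTS, TC32, 48 h drug treatment, CellTiter-Glo luminescence as a proxy for metabolically active cells; primary top concentration 46 µM (MIPE 11-pt, NPC 8-pt); confirmatory 11-pt.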
# [4] = qHTS of pediatric cancer cell lines to identify multiple opportunities for drug repurposing: Confirmatory screen for MG 63 (6-TG R) cells (AID 1347119); also: nearly all actives have a fitted effect of over 55% in size; also: potency is read from the fitted curve at half-maximal effect
# In short: as §1
# [5] = qHTS of pediatric cancer cell lines to identify multiple opportunities for drug repurposing: Confirmatory screen for U-2 OS cells (AID 1347122); also: potency is read from the fitted curve at half-maximal effect; nearly all actives have a fitted effect of over 65% in size
# In short: as §1
# [6] = qHTS of pediatric cancer cell lines to identify multiple opportunities for drug repurposing: Confirmatory screen for Rh18 cells (AID 1347125); also: nearly all actives have a fitted effect of over 55% in size; also: potency is read from the fitted curve at half-maximal effect
# In short: as §1
# [7] = qHTS of pediatric cancer cell lines to identify multiple opportunities for drug repurposing: Confirmatory screen for OHS-50 cells (AID 1347128);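 also: compound exposure lasted 48 h at 37 degrees C; nearly all actives have a fitted effect of over 55% in size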; also: potency is read from the fitted curve at half-maximal effect
# In short: as §1
# [8] = test system: Zika virus NS2B-NS3 protease; experiment: Primary screen GU AMC qHTS for Zika virus inhibitors (AID 1347154); also: nearly all actives have a fitted effect of over 70% in size; also: potency is read from the fitted curve at half-maximal effect
# In short: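 Unlinked Zika NS2B hydrophilic domain/NS3 protease domain noncovalent complex (25 nM final) in 10 mM Tris-HCl pH 8.0, 0.01% Tween 20, with AMC peptide substrate. Fluorescence (ex 340, em 450 nm) change over 15 min, room temperature; percent inhibition fitted to 4-parameter Hill equation.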
# [9] = qHTS of pediatric cancer cell lines to identify multiple opportunities for drug repurposing: Confirmatory screen for Rh41 cells (AID 1347123);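 also: potency is read from the fitted curve at half-maximal effect; 48 h compound exposure; nearly all actives have a fitted effect of over 60% in size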
# In short: as §1
# [10] = qHTS of pediatric cancer cell lines to identify multiple opportunities for drug repurposing: Confirmatory screen for RD cells (AID 1347124);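 also: cells exposed to compound for 48 h before viability readout; nearly all actives have a fitted effect of over 65% in size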; also: potency is read from the fitted curve at half-maximal effect
# In short: as §1
# [11] = qHTS of pediatric cancer cell lines to identify multiple opportunities for drug repurposing: Confirmatory screen for Rh30 cells (AID 1347126); also: nearly all actives have a fitted effect of over 55% in size; also: potency is read from the fitted curve at half-maximal effect
# In short: as §1
# [12] = qHTS of pediatric cancer cell lines to identify multiple opportunities for drug repurposing: Confirmatory screen for Saos-2 cells (AID 1347127); settings: Saos-2 osteosarcoma cell viability; also: potency is read from the fitted curve at half-maximal effect; nearly all actives have a fitted effect of over 60% in size
# In short: as §1
# [13] = qHTS of pediatric cancer cell lines to identify multiple opportunities for drug repurposing: Confirmatory screen for SK-N-SH cells (AID 1347129);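 also: potency is read from the fitted curve at half-maximal effect; cells exposed to compound for 48 h before viability read; nearly all actives have a fitted effect of over 60% in size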
# In short: as §1
# Furin (Homo sapiens) = Furin (Homo sapiens) (UniProt P09958); experiment: Furin counterscreen qHTS for Zika virus inhibitors (AID 1347149); also: nearly all actives have a fitted effect of over 70% in size; also: potency is read from the fitted curve at half-maximal effect
# In short: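 Fluorogenic cleavage of BOC-RVRR-AMC (2 microM final, Km ~15 µM) was monitored (ex 340, em 450 nm) at 37C after 15 min RT preincubation of 5 nM furin with compounds in HEPES pH 7.0 buffer with CaCl2 and Triton X-100. Percent inhibition was fitted to a 4-parameter Hill curve.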
# [14] = test system: Zika virus NS2B-NS3 protease (unlinked); experiment: Optimization of GU AMC qHTS for Zika virus inhibitors: Unlinked NS2B-NS3 protease assay (AID 1347151); also: nearly all actives have a fitted effect of over 80% in size; also: potency is read from the fitted curve at half-maximal effect
# In short: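 Unlinked protease (25 nM final); buffer 10 mM Tris-HCl pH 8.0 + 0.01% Tween 20; AMC substrate; 15 min RT, dark; Δfluorescence normalized to no-inhibitor/no-enzyme controls; 4-parameter Hill fit.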
# [15] = qHTS of pediatric cancer cell lines to identify multiple opportunities for drug repurposing: Confirmatory screen for control Hh wild type fibroblast cells (AID 1347121); also: nearly all actives have a fitted effect of over 70% in size; also: potency is read from the fitted curve at half-maximal effect
# In short: as §1
# [16] = test system: Zika virus NS2B-NS3 protease (linked construct); experiment: Confirmatory screen NINDS AMC qHTS for Zika virus inhibitors (AID 1347152)
# In short: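 Enzyme (1 nM, linked construct) was preincubated with compound for 15 minutes at room temperature in 10 mM Tris-HCl pH 8.0 with 0.01% Tween 20. Bz-Nle-Lys-Arg-Arg-AMC was then added to 10 microM, and AMC fluorescence was recorded immediately and after 15 minutes.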
# [17] = test system: Zika virus NS2B-NS3 protease (unlinked complex); experiment: Confirmatory screen GU AMC qHTS for Zika virus inhibitors (AID 1347153); also: nearly all actives have a fitted effect of over 70% in size
# In short: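 Fluorescence change (ex 340/em 450 nm) over 15 min, ~20% substrate conversion, normalized to no-inhibitor and no-enzyme controls, then Hill-fitted. Unlinked protease at 25 nM; AMC peptide 10 µM.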
# Sequence of N-terminal Xaa-Pro-Lys N-methyltransferase 1 (Homo sapiens) (Q9BV86 whole entry, looked up): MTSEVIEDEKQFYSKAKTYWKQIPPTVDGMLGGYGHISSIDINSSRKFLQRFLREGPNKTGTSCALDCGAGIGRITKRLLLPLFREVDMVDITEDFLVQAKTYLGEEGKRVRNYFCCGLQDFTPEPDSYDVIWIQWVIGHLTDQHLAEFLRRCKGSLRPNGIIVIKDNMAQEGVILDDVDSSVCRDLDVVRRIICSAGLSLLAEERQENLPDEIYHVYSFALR
# Sequence of Furin (Homo sapiens) (P09958 whole entry, looked up): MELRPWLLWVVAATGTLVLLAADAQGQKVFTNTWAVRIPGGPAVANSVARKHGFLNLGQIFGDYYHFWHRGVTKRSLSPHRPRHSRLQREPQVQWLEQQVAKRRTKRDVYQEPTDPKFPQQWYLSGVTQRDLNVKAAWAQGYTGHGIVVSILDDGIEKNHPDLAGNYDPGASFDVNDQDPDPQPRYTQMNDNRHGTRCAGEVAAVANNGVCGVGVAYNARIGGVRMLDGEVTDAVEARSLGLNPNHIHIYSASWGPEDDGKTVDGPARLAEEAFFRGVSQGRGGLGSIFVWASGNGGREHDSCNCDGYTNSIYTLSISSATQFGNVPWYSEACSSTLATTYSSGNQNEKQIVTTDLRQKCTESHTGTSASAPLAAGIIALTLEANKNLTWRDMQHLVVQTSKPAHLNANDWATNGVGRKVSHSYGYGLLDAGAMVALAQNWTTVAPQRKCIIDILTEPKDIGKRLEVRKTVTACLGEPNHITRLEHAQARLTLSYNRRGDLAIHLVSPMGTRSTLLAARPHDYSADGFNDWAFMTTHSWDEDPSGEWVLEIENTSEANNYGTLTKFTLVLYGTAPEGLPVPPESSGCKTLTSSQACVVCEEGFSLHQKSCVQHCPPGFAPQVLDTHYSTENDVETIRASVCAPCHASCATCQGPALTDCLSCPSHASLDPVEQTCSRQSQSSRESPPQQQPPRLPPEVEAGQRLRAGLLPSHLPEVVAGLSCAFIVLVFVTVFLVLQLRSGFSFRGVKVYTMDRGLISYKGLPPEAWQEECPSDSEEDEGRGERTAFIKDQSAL
smiles,measurement,setting,value
C[C@H](Cc1ccccc1)Nc1ncnc2c1ncn2[C@@H]1O[C@H](CO)C(O)[C@H]1O (some centres not stated),Potency,[1],inactive
OCC1O[C@H]([S-])C(O)[C@@H](O)[C@@H]1O.[Au+] (some centres not stated),Potency,[1],inactive
CC[C@@H](C)[C@H]1O[C@]2(CC[C@@H]1C)C[C@@H]1C[C@@H](C/C=C(\C)[C@@H](O[C@H]3C[C@H](OC)[C@@H](O[C@H]4C[C@H](OC)[C@@H](O)[C@H](C)O4)[C@H](C)O3)[C@@H](C)/C=C/C=C3\CO[C@@H]4[C@H](O)C(C)=C[C@@H](C(=O)O1)[C@]34O)O2,Potency,[1],inactive
Oc1c(Br)cc(Br)c2cccnc12,Potency,[2],18.5 µM (active)
same,Potency,[3],1.65 µM (active)
same,Potency,[4],16.5 µM (active)
same,Potency,[5],14.7 µM (active)
same,Potency,[6],inactive
same,Potency,[7],inactive
same,Potency,[8],inactive
COC(=O)c1nc(Cl)c(Cl)nc1N,Potency,[2],1.47 µM (active)
same,Potency,[3],2.33 µM (active)
same,Potency,[4],2.93 µM (active)
same,Potency,[5],2.61 µM (active)
same,Potency,[9],1.31 µM (active)
same,Potency,[10],2.61 µM (active)
same,Potency,[6],20.8 µM (active)
same,Potency,[11],16.5 µM (active)
same,Potency,[12],2.61 µM (active)
same,Potency,[7],18.5 µM (active)
same,Potency,[13],4.69 µM (active)
same,Potency,[8],10 µM (active)
COc1ccc(NC(=O)/C=C/c2ccc(Cl)cc2)cc1,Potency,[1],inactive
Nc1nc(SCc2ccc([N+](=O)[O-])cc2)c2ncn([C@@H]3O[C@H](CO)C(O)[C@H]3O)c2n1 (some centres not stated),Potency,[1],inactive
CC(C)(C)NCC(O)COc1nsnc1N1CCOCC1 (configuration not stated),Potency,[1],inactive
NC(=O)C(=O)O,Potency,[1],inactive
same,Potency,Furin (Homo sapiens),inactive
same,Potency,[14],inactive
N=c1ccn2c(n1)O[C@H]1C(O)[C@@H](CO)O[C@H]12 (some centres not stated),Potency,[1],inactive
CCCCC#Cc1nc(NC)c2ncn([C@@H]3O[C@H](CO)[C@@H](O)C3O)c2n1 (some centres not stated),Potency,[1],39.8 µM (active)
C[N+](C)(C)CCOP(=O)(O)OP(=O)([O-])OC[C@H]1O[C@@H](n2ccc(N)nc2=O)[C@H](O)C1O (some centres not stated),Potency,[1],inactive
COC(=O)Nc1nc2ccc(C(=O)C3CC3)cc2[nH]1,Potency,[2],2.33 µM (active)
same,Potency,[3],1.17 µM (active)
same,Potency,[4],1.47 µM (active)
same,Potency,[15],inactive
same,Potency,[10],2.33 µM (active)
same,Potency,[6],inactive
same,Potency,[11],inactive
same,Potency,[12],1.31 µM (active)
same,Potency,[7],1.31 µM (active)
same,Potency,[8],inactive
Cc1cc2c(cc1Cl)N(C(=O)Nc1ccc(Oc3cccnc3C)nc1)CC2,Potency,[1],8.91 µM (active)
COc1ccc(/C=C/c2nc(NCCCN(C)C)c3ccccc3n2)cc1,Potency,[1],50.1 µM (active)
same,Potency,Furin (Homo sapiens),24.1 µM (active)
same,Potency,[14],26.7 µM (active)
same,Potency,[16],inactive
same,outcome,[17],inactive
C=C/C(C)=C/[C@@]1(C)SC(=O)C(C)=C1O,Potency,[1],inactive
Nc1ncnc2c1ncn2[C@@H]1O[C@H](CO)C(O)[C@H]1O (some centres not stated),Potency,[1],2.24 µM (active)
CO/N=C(\C(=O)N[C@@H]1C(=O)N2C(C(=O)O)=C(COC(C)=O)CS[C@H]12)c1csc(N)n1 (stereo in doubt),Potency,[1],inactive
CNC(=O)[C@H]1O[C@@H](n2cnc3c(NCc4cccc(I)c4)ncnc32)[C@H](O)C1O (some centres not stated),Potency,[1],inactive
CN(C)c1ccc(C(=C2C=CC(=[N+](C)C)C=C2)c2ccccc2)cc1,Potency,[2],0.657 µM (active)
same,Potency,[3],0.261 µM (active)
same,Potency,[4],0.208 µM (active)
same,Potency,[15],737 nM (active)
same,Potency,[9],0.414 µM (active)
same,Potency,[10],1.31 µM (active)
same,Potency,[6],1.04 µM (active)
same,Potency,[11],0.104 µM (active)
same,Potency,[12],0.522 µM (active)
same,Potency,[7],2.61 µM (active)
same,Potency,[13],1.32 µM (active)
same,Potency,[8],inactive
CNc1ncnc2c1ncn2[C@@H]1O[C@H](CO)C(O)[C@H]1O (some centres not stated),Potency,[1],inactive
Nc1nc(Cl)nc2c1ncn2[C@@H]1O[C@H](CO)C(O)[C@H]1O (some centres not stated),Potency,[1],inactive
[O-][n+]1ccccc1SSc1cccc[n+]1[O-],Potency,[2],0.811 µM (active)
same,Potency,[3],1.29 µM (active)
same,Potency,[4],inactive
same,Potency,[15],inactive
same,Potency,[10],inactive
same,Potency,[12],1.82 µM (active)
same,Potency,[13],3.23 µM (active)
same,Potency,[8],inactive
OC[C@H]1O[C@@H](n2cnc3c(NC4CCCC4)ncnc32)[C@H](O)C1O (some centres not stated),Potency,[1],inactive
C=C[C@H]1CN2CC[C@@H]1C[C@H]2[C@H](O)c1ccnc2ccc(OC)cc12,Potency,[1],56.2 µM (active)
NCC1OC(OC2C(O)[C@@H](OC3C(O)C(N)CC(N)C3OC3OC(CO)C(O)C(O)C3N)O[C@@H]2CO)C(N)C(O)C1O (some centres not stated),Potency,[1],inactive
CCCSc1ccc2nc(NC(=O)OC)[nH]c2c1,Potency,[2],3.98 µM (active)
same,Potency,[3],0.355 µM (active)
same,Potency,[4],1.26 µM (active)
same,Potency,[15],inactive
same,Potency,[5],1 µM (active)
same,Potency,[9],1.12 µM (active)
same,Potency,[10],2.51 µM (active)
same,Potency,[12],1.58 µM (active)
same,Potency,[7],2.51 µM (active)
same,Potency,[13],6.31 µM (active)
same,Potency,[8],inactive
